# Assay results taken from PubChem BioAssay AID1445 (SRMLSC, 2008).
# About 910 (0.41%) of roughly 220,000 compounds were called active. For the sample, actives were picked, then their nearest neighbours and some compounds at random. Entries with a potency or affinity are not part of this list. Values without a mark were called inactive.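 How the source made its calls: active means primary inhibition above the hit cutoff, then over 50% inhibition at one or more dose response concentrations (cut at about 23% in these data, passing the limit was not always enough); inconclusive means conflicting primary data, or primary hits not chosen for dose response; inactive means low primary inhibition, or under 50% at every dose.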
# Target: Aminopeptidase N (Plasmodium falciparum (isolate 3D7)) (UniProt O96935)
# Sequence (O96935 whole entry, looked up): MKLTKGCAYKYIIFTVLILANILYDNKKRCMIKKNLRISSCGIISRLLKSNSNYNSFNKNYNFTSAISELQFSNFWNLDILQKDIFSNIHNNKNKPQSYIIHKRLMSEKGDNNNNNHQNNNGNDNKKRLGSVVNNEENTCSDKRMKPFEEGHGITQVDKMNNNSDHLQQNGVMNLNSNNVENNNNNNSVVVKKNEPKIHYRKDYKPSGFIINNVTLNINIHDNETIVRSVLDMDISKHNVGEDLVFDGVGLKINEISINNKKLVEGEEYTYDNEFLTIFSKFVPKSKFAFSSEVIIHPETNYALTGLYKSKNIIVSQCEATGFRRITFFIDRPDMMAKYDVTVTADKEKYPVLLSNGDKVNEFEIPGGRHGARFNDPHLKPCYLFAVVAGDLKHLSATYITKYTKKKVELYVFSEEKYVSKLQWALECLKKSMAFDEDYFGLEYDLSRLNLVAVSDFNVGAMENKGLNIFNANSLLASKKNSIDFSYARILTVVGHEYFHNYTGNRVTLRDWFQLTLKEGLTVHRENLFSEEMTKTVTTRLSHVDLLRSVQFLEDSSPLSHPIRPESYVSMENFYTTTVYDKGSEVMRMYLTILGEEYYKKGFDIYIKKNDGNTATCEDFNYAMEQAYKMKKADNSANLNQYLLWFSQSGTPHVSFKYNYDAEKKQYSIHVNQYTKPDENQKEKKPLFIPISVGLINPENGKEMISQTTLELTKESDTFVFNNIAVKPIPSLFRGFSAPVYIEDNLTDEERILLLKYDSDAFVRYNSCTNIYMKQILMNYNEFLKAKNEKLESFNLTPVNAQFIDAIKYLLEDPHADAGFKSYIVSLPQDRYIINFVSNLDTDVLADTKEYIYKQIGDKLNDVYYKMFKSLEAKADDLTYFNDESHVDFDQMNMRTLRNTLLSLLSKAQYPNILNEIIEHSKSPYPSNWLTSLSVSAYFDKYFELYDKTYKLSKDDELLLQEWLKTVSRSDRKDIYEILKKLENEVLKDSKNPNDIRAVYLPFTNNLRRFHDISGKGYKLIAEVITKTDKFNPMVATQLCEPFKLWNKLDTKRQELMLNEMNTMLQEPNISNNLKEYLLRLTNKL
# Test: malaria alanyl aminopeptidase activity blockers – biochemical, fluorogenic H-Leu-NHMec substrate, 1536-well (AID 1445);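 further: plate controls were DMSO full reaction for no effect and no enzyme background for full effect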
# Conditions: recombinant M1AAP, H-Leu-NHMec fluorogenic kinetic assay; at 30 µM, hits give high values unless noted
row,Compound,inhibition
1,C=CCN1C(=O)N/C(=C/c2ccccc2OCC(=O)Nc2ccc(F)cc2)C1=O,6.37%
2,CC(=O)Cc1nsc(NC(=O)c2ccco2)n1,0.74%
3,CSc1ncc(Cl)c(C(=O)Nc2nnc(SC/C=C/c3ccccc3)s2)n1,30%
4,CC(=O)c1ccc(Sc2ccccc2N)c([N+](=O)[O-])c1,0.73%
5,O=C1CC(SC(=Nc2ccccc2)Nc2ccccc2)C(=O)N1c1ccc(Cl)c(Cl)c1 (configuration not stated),-2.66%
6,CCOc1ccc(OCCCC(=O)NC2=NCCS2)cc1,-1.08%
7,COc1cc(-c2nc3ccc4ccccc4c3c3c2CCC3)ccc1O,8.66%
8,O=C(CSc1nnc(-c2ccccc2)n1C1CCCCC1)Nc1ccc(S(=O)(=O)Nc2ccccn2)cc1,1.56%
9,CC1CCC(C(C)C)C(OC(=O)COC(=O)c2cc(O)ccc2N)C1 (configuration not stated),6%
10,O=C(CSc1nc2c(c(=O)[nH]1)CCCC2)Nc1ccc(Cl)cc1F,-2.08%
11,CNC(=O)Nc1cccc(-c2ccnc(C)n2)c1,0.72%
12,NC(=O)Cn1nc([N+](=O)[O-])nc1Oc1ccccc1C(=O)N1CCOCC1,3.73%
13,O=C(CCc1ccccc1)N/N=C/c1cc(Br)ccc1O,16.7%
14,CCOc1cc(/C=N/N=C2/NC(=O)C(CC(=O)O)S2)ccc1OCc1ccc(Cl)cc1 (configuration not stated),9.38%
15,CCN(CC)Cc1ccc(NC(=O)c2sc3cc(Cl)ccc3c2Cl)cc1,5.72%
16,COc1ccccc1N1CCN(c2nc3ccccc3nc2C(C#N)C(=O)OC(C)C)CC1 (configuration not stated),1.03%
17,O=C1Nc2ccccc2N(O)N1c1ccc(S(=O)(=O)Nc2ccccn2)cc1,5.82%
18,Cc1oc2c(CN3CCOCC3)c(O)ccc2c(=O)c1-c1ccc(Cl)cc1,7.87%
19,Cc1cc(C)cc(OCC(=O)N(Cc2cccs2)C2CCS(=O)(=O)C2)c1 (configuration not stated),2.35%
20,O=C(O)c1c2c(nc3ccc(S(=O)(=O)N4CCC(C(=O)NC5CCCC5)CC4)cc13)CCCCC2,26.5% (active)
21,CCOC(=O)c1csc(NC(=O)c2ccc(OC)c(OC)c2)n1,1.77%
22,N#Cc1c(N)sc(=S)c2c1CCCC2,9.2%
23,Cc1ccc(S(=O)(=O)Nc2nc(C)c(C(=O)NNS(=O)(=O)c3ccccc3)s2)cc1,3.2%

row,Compound,inhibition
1,Cc1ccsc1C1NC(=O)c2c(sc3c2CCN(C)C3)N1 (configuration not stated),25.9% (active)
2,CC1=C(C(=O)c2ccccc2)C(c2ccc(OC(F)F)cc2)NC(=S)N1 (configuration not stated),3.11%
3,COc1cc(NC(=S)N2CCCC(CO)C2)cc(OC)c1 (configuration not stated),-7.92%
4,Cc1cc(C(=O)NCc2cccs2)nn1C,3.72%
5,CCOc1ccc(S(=O)(=O)Nc2cc(Cl)ccc2O)cc1,24.5% (active)
6,O=C(O)CC(C(=O)O)N1C(=O)/C(=C/c2ccc(-c3nc4ccccc4s3)o2)SC1=S (configuration not stated),24.7% (active)
7,Cc1ccc(NC(=O)CSc2nnc(-c3ccco3)c(-c3ccco3)n2)cc1,25% (active)
8,O=[N+]([O-])c1ccccc1/C=N/N1CCN(c2ccc(Cl)cc2)CC1,1.05%
9,C=C(C)C(=O)Nc1cccc(C2=NOC3(C2)C[C@@H](C(N)=O)N(C(=O)c2ccc(Cl)cc2)C3)c1 (some centres not stated),4.17%
10,COc1ccc(N=C2NC(=O)/C(=C/c3ccco3)S2)cc1,7.45%
11,N/C(=N\OC(=O)CCn1cccc(C(F)(F)F)c1=O)c1ccc(Cl)cc1,-1.85%
12,O=C(Cn1nnc2ccccc2c1=O)N[C@@H](Cc1ccccc1)C(=O)O,2.79%
13,CC(=O)Nc1ccc2nc(-c3ccncc3)[nH]c2c1,10.3%
14,CCOC(=O)c1cc2c(=O)[nH]ccc2nc1C(F)(F)F,5.5%
15,CN(C)c1ccc(CNn2cnnc2SCc2ccccc2F)cc1,3.42%
16,Cc1nc(N)nc(Cl)c1Cc1ccc(Cl)cc1,0.71%
17,O=C(CSc1nccn1-c1ccc(Cl)cc1)Nc1ccc2c(c1)OCO2,1.54%
18,COc1ccccc1-c1n[nH]c(=S)n1-c1ccccc1,2.6%
19,CCOc1ccc(CCNC(=O)Cc2nn[nH]n2)cc1OCC,-2.11%
20,Cc1nc2cc(F)ccc2n1C1CCN(C(=O)c2c(F)cccc2F)CC1,5.28%
21,O=C(NN=C1CCN(Cc2ccccc2)CC1)c1ccccc1O,8.75%
22,Cc1cc(NC(=O)Cn2c(=O)n(Cc3ccccc3)c(=O)c3ccccc32)no1,23.7% (active)
23,CCOC(=O)c1[nH]cnc1C(=O)Nc1ccccc1,19.7%

row,Compound,inhibition
1,CCOC(=O)N1CCC(NC(=O)c2ccc3c(c2)sc2nc(-c4ccc(OC)cc4)cn23)CC1,6.96%
2,CC(Sc1nc(N)cc(=O)[nH]1)C(=O)Nc1cccc(Cl)c1 (configuration not stated),14.1%
3,O=C(Nc1ccc2ncccc2c1)c1ccccc1Cl,16.8%
4,CCCc1cc(=O)oc2cc(C)c(CN3CCCC3)c(O)c12,13.2%
5,CCOCCCNc1nc2c(C)cccn2c(=O)c1/C=C1\SC(=S)N(C(C)CC)C1=O (configuration not stated),3.39%
6,COc1cccc(OC)c1OCCCOc1ccc(C)cc1Br,3.98%
7,CCOc1ccc(/C=C2\SC(=S)N(C)C2=O)cc1OC,9.35%
8,CNC(=O)c1ccc(-c2ccccc2)s1,1.69%
9,CCOC(=O)C1=C(O)/C(=C/c2cc(OC)c(OC)c(OC)c2)SC1=Nc1ccc(OC)cc1,0.13%
10,CC1(c2ccc(OC(F)F)cc2)NC(=O)N(CC(=O)Nc2ccc3c(c2)OCO3)C1=O (configuration not stated),22.2%
11,C/C(Cc1ccccc1)=N/NC(=O)CCCC(=O)N/N=C(/C)Cc1ccccc1,1.32%
12,O=C(Nc1nc2nc(-c3ccccc3)cc(=O)n2[nH]1)c1ccccc1,-0.35%
13,CCN(CC)C(=O)CSc1nc2ccsc2c(=O)n1CCCC(=O)NCCc1ccc(S(N)(=O)=O)cc1,11.4%
14,O=C1NCCN(Cc2cccc(Oc3ccccc3)c2)C1CC(=O)N1CCCCO1 (configuration not stated),1.7%
15,O=C(Nc1nccs1)c1ccc(NC(=O)C2CC=CCC2C(=O)O)cc1 (configuration not stated),8.55%
16,CC(CCc1ccco1)NC(=O)Cn1ncc2c1-c1ccccc1OC2 (configuration not stated),12.1%
17,Cc1cccc(NC(=O)N(Cc2cc3cc(C)cc(C)c3[nH]c2=O)CC2COCCO2)c1 (configuration not stated),2.91%
18,CN1C(=O)S/C(=C\c2ccccc2OCc2ccc(C(=O)O)cc2)C1=O,18.7%
19,O=C(/C=C/c1ccc(S(=O)(=O)N2CCOCC2)cc1)NCc1ccc(Cl)cc1,-0.73%
20,O=C(NCc1ccc2c(c1)OCO2)C1CCCN1C(=O)Nc1ccc(F)cc1 (configuration not stated),11.2%
21,CC(C)(C)c1cc(C(=O)N/N=C/c2ccccc2O)n(-c2ccccc2)n1,11.1%
22,COc1cc(OC)cc(C(=O)NC(=S)NCc2ccco2)c1,5.49%
23,O=C(c1ccco1)n1nc(-c2cccnc2)nc1NCc1ccco1,16.8%

row,Compound,inhibition
1,Cc1ccc(-c2nnn(CC(=O)N(Cc3ccco3)C(C(=O)NC3CCCC3)c3cccs3)n2)o1 (configuration not stated),0.46%
2,CCC(C)c1ccc2oc(-c3ccc(NC(=O)Cn4cnc5c(=O)n(C)c(=O)n(C)c54)cc3)nc2c1 (configuration not stated),17.4%
3,Cc1c(NC(=O)CN2C(=O)NC3(CCCCC3)C2=O)c(=O)n(-c2ccccc2)n1C,-1.23%
4,O=C(NCc1ccc2c(c1)OCO2)C1CCCN1C(=O)Nc1ccccc1 (configuration not stated),11.3%
5,CC(=O)Nn1cnc2c(c1=O)C1(CCCCC1)Cc1ccccc1-2,4.35%
6,CCCCN(C)Cc1c(O)ccc2c(-c3ccccc3)cc(=O)oc12,3.86%
7,COc1ccc(CC(NC(C)=O)C(=O)NC2CCN(c3c(Cc4ccccc4)c(C)nc4ncnn34)CC2)c(OC)c1 (configuration not stated),-2.17%
8,CC(C)NC(=O)c1sc2nc3c(c(-c4cccs4)c2c1N)CN(C)CC3,5.01%
9,Cc1ccc(S(=O)(=O)c2nc(NN(C)C)sc2Cl)cc1,2.25%
10,CCOP(=O)(OCC)c1nc(-c2ccc(Cl)cc2Cl)oc1N1CCCCC1,10.7%
11,Cc1cc(C)cc(-n2cccc2/C=C2/C(=N)N3C(=NC2=O)SN=C3S(C)(=O)=O)c1,18.4%
12,CC12CNCC(C)(CN(C3(O)C(=O)Nc4ccc(Br)cc43)C1)C2=O (configuration not stated),-7.16%
13,Cc1ccccc1N=CC1=C(O)c2ccccc2C1=O,4.59%
14,CC(C)Oc1ccc(NC(N)=O)cc1,4.7%
15,CCCc1cc(=O)oc2c(CN3CCOCC3)c(O)ccc12,21.8%
16,COc1cc(/C=C(\C#N)c2nc3ccccc3[nH]2)cc(OC)c1O,20.3%
17,Cc1cc(NC(=O)CSCC(=O)N(c2ccc(F)cc2)C(C(=O)NC2CCCCC2)c2ccc(O)c(O)c2)no1 (configuration not stated),8.19%
18,O=C(O)c1ccc(-c2nc3ccccc3s2)o1,-2.11%
19,Cc1ccc(SCC(=O)c2ccc[nH]2)cc1,2.44%
20,CC(=O)Nc1nc2n(n1)C(c1ccccc1)C=C(c1ccccc1)N2 (configuration not stated),21.9%
21,O=C(Cn1nnc2ccccc2c1=O)NCC1CCC(C(=O)O)CC1 (configuration not stated),0.69%
22,CC(=O)C1=C(O)C(=O)N(C2CCCCC2)C1c1ccccc1 (configuration not stated),10.2%
23,COc1ccc(-c2cc(=O)c3c(O)c(OC)c(O)cc3o2)cc1,17%
